Active and inactive are the calls of the source. Unless noted, how the calls were made is not given here.

Assay [1] can be described thus: compounds binding Alexa647 anti-His antibody – biochemical, small-molecule microarray, 635 nm fluorescence, artefact control for SMM control protein annotation, primary screen (AID 1128).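 Further: score merges feature fluorescence with signal-to-noise for each printed compound spot.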 Conditions: higher = more signal.
The subject of assay [2] is Human papillomavirus type 1a E7 protein (residues 1-88). Nature of the assay: HPV1a E7 small-molecule binders, primary screen, biochemical, small-molecule microarray, residues 1-88, 635 nm (AID 1129). The conditions noted are these: small-molecule microarray binding, fluorescence 635 nm; higher = more signal.
Assay [3] addresses Focal adhesion kinase 1 (Homo sapiens) (UniProt Q05397). Nature of the assay: PTK2 protein binding on printed compound slides – biochemical, small-molecule microarray, 635/667 nm fluorescence, BSA, DTT, primary screen (AID 1130).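 Further: composite of spot emission at 667 nm and signal to noise over triplicate slides.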 The conditions noted are these: 635 nm fluorescence, higher = more signal.
The subject of assay [4] is Fibrinogen (Alexa647-labelled). Nature of the assay: Alexa647-fibrinogen binding to printed small molecules – biochemical, small-molecule microarray, 635/667 nm fluorescence, artefact control for SMM control-protein annotation, profiling panel (AID 1131).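 Further: z-score merges 667 nm fluorescence with per-spot signal-to-noise over triplicate slides.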 Conditions: fibrinogen-A647 binding fluorescence, higher = more signal.
Assay [5] addresses Follistatin (Homo sapiens) (UniProt P19883). The experiment in a line: FST protein binding to printed compounds – biochemical, small-molecule microarray, 635/667 nm fluorescence, primary screen (AID 1132). The conditions noted are these: 635 nm fluorescence, higher = more signal.
Assay [6] has as its target Fibroblast growth factor 2 (Homo sapiens) (UniProt P09038). Nature of the assay: basic fibroblast growth factor binding to printed compounds – biochemical, small-molecule microarray, 635/667 nm fluorescence, primary screen (AID 1133). The conditions noted are these: FGF2, fluorescence 635/667, higher = more signal.
The nature of assay [7]: JC-1 mitochondrial potential readout, lung cancer cells – cell-based, A549, JC-1 fluorescence, basal, 24 h, 100 nL, profiling panel (AID 1138).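 Further: A549 lung adenocarcinoma cells under basal conditions with no added stimulus; test concentration not given here.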 Conditions: higher = more signal.
The test system of the next assay is Lefty1. Nature of the assay: Lefty1 protein binding to printed compounds – biochemical, small-molecule microarray, 635/667 nm fluorescence, primary screen (AID 1139). The conditions noted are these: fluorescence 635/667, higher = more signal.
For assay [8], the system named is wheat germ agglutinin (Triticum aestivum), Alexa647-labelled. The experiment in a line: Alexa647-WGA lectin binding to printed small molecules – biochemical, small-molecule microarray, 635/667 nm fluorescence, artefact control for SMM control-protein annotation, profiling panel (AID 1140).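 Further: score merges 667 nm feature emission with signal to noise over triplicate slides.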 The conditions noted are these: WGA-A647 binding, 635 nm fluorescence, higher = more signal.

For assay [9], the target named is Luciferin 4-monooxygenase (Photinus pyralis) (UniProt P08659). Nature of the assay: inhibition of purified Photinus pyralis luciferase – biochemical, luminescence, purified enzyme, 2006 set, primary screen (AID 1141).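 Further: cell-free assay with purified firefly luciferase at 100 ng per well in PBS; test concentration not given here.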 The conditions noted are these: purified firefly luciferase, SteadyGlo luminescence, 30 min; higher = more signal, called active from +8 up or from −8 down.

Assay [10] deals with Wnt5a (protein binding on small-molecule microarray). The experiment in a line: small molecules binding Wnt5a protein – biophysical, small-molecule microarray, 635/667 nm fluorescence, primary screen (AID 1142).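 Further: fluorescence read at 667 nm with signal to noise per printed feature.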 Conditions: 635 nm fluorescence, higher = more signal.
Assay [11] can be described thus: ATP-based viability of Huh7 replicon cells – cell-based, CellTiter-Glo luminescence, basal, 48 h, cytotoxicity control for HCV replication inhibitor project, primary screen (AID 1143).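 Further: Huh7 hepatoma cells carrying a hepatitis C replication reporter with no stimulus; test concentration not given here.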 Conditions: higher = more signal, called active from +8 up or from −8 down.
Assay [12] can be described thus: Pseudomonas biofilm growth suppression – PAO1 strain, BacTiter-Glo luminescence, LB-PBS, primary screen (AID 1144). Conditions: P. aeruginosa PAO1 biofilm, 12 h, higher = more signal.
Assay [13] in a line: basal CRE-LacZ reporter activity in PC12 – cell-based, unstimulated, primary screen (AID 1145). The conditions noted are these: no forskolin, luminescence, 4.5 h, higher = more signal, called active from +8 up or from −8 down.
Assay [14] is described as follows: forskolin-driven CRE-LacZ activity in PC12 – cell-based, CRE-LacZ reporter, forskolin-stimulated, primary screen (AID 1146).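 Further: PC12 cells with 6xCRE LacZ reporter stimulated by forskolin 10 µM; beta-galactosidase reporter signal reflecting CREB driven transcription.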 Conditions: luminescence, 4.5 h, higher = more signal, called active from +8 up or from −8 down.
Assay [15] addresses Streptavidin (Streptomyces avidinii) (UniProt P22629). The experiment in a line: compounds binding control protein streptavidin – biophysical, small-molecule microarray, 635/667 nm fluorescence, artefact control for SMM compound annotation, primary screen (AID 1147).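 Further: signal reflects streptavidin binding to arrayed compounds as a control protein.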 Conditions: higher = more signal.
Assay [16] can be described thus: probe aInhba binding on compound microarray – biochemical, small-molecule microarray, 635/667 nm fluorescence, primary screen (AID 1148).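 Further: score merges 667nm spot fluorescence with signal-to-noise for antibody binding to printed compounds.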 Conditions: higher = more signal.
Assay [17] addresses Torsin-1A (Homo sapiens) (UniProt O14656). The experiment in a line: TOR1A wild-type binding on microarray – cell lysate, small-molecule microarray, lysate, 635/667 nm, primary screen (AID 1149). Conditions: COS7 hTOR1A-WT lysate, 635 nm fluorescence, higher = more signal.
Assay [18] shares this target. Nature of the assay: torsin A mutant lysate binding on microarrays – cell lysate, small-molecule microarray, COS7 lysate, 635/667 nm fluorescence, primary screen (AID 1150).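 Further: score pools 667 nm emission and signal to noise measuring lysate protein binding.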 Conditions: COS7 hTOR1A mutant lysate, 635 nm fluorescence, higher = more signal.
The subject of assay [19] is Sonic hedgehog protein (Shh). Nature of the assay: Sonic hedgehog microarray binding compounds – biochemical, small-molecule microarray, 635/667 nm fluorescence, primary screen (AID 1151).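 Further: Shh protein binding to compounds spotted on small-molecule microarray slides; score combines spot fluorescence intensity with signal-to-noise across triplicate slides.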 Conditions: 635 nm fluorescence, higher = more signal.

Chain of Fibroblast growth factor 2 (Homo sapiens) (P09038 whole entry, looked up): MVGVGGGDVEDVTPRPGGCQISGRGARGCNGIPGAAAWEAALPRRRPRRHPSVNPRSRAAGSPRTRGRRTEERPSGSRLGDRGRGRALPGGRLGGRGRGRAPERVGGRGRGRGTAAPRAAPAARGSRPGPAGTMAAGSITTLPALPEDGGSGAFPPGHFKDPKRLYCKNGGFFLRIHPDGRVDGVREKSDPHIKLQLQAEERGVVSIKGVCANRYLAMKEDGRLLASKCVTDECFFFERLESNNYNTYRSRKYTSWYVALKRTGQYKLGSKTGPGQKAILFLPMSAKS
Chain of Luciferin 4-monooxygenase (Photinus pyralis) (P08659 whole entry, looked up): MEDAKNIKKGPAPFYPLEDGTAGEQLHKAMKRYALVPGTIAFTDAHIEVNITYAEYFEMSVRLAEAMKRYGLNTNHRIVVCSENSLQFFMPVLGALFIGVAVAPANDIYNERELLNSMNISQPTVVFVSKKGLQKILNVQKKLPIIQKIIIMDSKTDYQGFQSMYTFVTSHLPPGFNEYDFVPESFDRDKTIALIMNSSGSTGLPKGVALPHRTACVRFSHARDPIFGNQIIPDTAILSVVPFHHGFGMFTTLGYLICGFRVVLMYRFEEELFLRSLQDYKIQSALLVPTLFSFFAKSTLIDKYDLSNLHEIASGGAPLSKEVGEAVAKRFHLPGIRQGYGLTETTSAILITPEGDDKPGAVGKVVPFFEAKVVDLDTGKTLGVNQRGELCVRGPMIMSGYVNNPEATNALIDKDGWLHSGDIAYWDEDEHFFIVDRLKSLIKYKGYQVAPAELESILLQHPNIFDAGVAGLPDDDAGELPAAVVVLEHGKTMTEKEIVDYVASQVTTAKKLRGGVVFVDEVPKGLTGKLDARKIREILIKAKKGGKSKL
Chain of Torsin-1A (Homo sapiens) (O14656 whole entry, looked up): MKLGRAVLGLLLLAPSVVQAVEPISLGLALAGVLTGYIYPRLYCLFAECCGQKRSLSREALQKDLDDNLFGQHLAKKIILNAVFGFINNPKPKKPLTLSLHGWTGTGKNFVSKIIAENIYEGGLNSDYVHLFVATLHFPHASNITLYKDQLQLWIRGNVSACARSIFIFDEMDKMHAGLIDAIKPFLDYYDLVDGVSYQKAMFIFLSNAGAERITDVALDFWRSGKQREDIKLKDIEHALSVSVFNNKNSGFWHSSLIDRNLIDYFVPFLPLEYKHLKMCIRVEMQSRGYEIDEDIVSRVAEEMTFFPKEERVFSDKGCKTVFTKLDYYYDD
Chain of Focal adhesion kinase 1 (Homo sapiens) (Q05397 whole entry, looked up): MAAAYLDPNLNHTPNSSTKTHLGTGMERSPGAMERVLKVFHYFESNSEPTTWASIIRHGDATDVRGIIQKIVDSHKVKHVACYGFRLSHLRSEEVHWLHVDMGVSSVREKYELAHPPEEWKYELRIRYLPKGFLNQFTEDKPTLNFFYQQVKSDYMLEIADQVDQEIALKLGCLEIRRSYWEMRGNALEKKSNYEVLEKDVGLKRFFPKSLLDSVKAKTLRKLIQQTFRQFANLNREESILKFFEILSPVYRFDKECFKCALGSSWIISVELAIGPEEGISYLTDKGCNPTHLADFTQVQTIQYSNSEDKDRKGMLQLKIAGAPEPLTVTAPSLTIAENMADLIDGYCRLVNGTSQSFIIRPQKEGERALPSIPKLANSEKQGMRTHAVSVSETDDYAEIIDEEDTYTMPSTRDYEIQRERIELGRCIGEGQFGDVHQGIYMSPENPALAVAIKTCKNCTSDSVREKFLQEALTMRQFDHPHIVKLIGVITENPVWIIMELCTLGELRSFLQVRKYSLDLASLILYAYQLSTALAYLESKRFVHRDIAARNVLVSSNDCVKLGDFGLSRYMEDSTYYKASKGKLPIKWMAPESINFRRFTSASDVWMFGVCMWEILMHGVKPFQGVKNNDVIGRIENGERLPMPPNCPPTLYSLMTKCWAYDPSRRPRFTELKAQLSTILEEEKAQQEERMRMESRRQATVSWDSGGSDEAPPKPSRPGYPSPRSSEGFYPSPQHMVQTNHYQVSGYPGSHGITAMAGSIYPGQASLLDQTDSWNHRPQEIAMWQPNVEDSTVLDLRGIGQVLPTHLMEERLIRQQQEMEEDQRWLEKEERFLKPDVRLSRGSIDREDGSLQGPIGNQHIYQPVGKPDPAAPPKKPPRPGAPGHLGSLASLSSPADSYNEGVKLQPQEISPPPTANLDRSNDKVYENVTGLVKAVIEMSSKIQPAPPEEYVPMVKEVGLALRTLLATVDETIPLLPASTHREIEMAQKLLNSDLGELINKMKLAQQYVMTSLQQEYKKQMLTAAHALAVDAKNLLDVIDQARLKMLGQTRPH
Chain of Follistatin (Homo sapiens) (P19883 whole entry, looked up): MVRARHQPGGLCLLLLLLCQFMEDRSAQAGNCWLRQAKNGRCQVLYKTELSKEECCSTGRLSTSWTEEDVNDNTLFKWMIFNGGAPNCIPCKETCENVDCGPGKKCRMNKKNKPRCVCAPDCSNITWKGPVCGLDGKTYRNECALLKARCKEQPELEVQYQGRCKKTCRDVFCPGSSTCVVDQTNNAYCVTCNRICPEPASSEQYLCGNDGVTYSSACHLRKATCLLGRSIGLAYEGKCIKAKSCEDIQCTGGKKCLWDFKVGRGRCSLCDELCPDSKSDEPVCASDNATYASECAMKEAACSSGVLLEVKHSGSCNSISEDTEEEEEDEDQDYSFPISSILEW
Chain of Streptavidin (Streptomyces avidinii) (P22629 whole entry, looked up): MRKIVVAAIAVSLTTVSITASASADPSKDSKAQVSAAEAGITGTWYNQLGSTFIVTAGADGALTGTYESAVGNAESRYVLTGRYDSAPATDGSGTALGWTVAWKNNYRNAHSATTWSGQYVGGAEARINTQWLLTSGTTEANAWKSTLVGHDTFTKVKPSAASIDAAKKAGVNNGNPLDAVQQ

Turning to `COC(=O)[C@@]1(Cc2ccccc2N=[N+]=[N-])N=C(c2ccc(OCCCO)cc2)O[C@H]1c1ccccc1N=[N+]=[N-]`, the composite z-score in assay [1] came out at 1.08; in assay [2] it was 1.14; in [3], 0.909; in [4], 0.605; in assay [5], 1.27; in [6], 0.933. Moreover, the composite z-score is 0.119 in the assay with Lefty1; 0.767 in assay [8]; 0.323 in [10]; 0.169 in assay [15]; 0.221 in [16]; -0.266 with Torsin-1A (Homo sapiens) [17]. The composite z-score in the assay with Torsin-1A (Homo sapiens) [18] amounted to 0.0067; in assay [19], 0.58. In addition, the z-score in [7] was 2.85; in assay [9], -5.01 (inactive); in assay [11], -5.44 (inactive); in assay [12], -0.455 (inactive); in assay [13], 1.53 (inactive); in assay [14], 0.237 (inactive).
As for `CCOc1cc(C(O)C2C=CC3C(=O)N(c4ccccc4)C(=O)C3N2Nc2ccc(C#N)cc2)ccc1O` (stereo not given), the composite z-score in assay [1] was 1.29; in assay [2], 0.161; in [3], 0.471; in assay [4], 0.961; in assay [5], 0.765; in [6], -0.667. For the same compound, the composite z-score in the assay on Lefty1 was 0.113; in assay [8], 0.961; in assay [10] it was -0.162; in assay [15], 0.999; in assay [16], 0.288; in the assay with Torsin-1A (Homo sapiens) [17] it was 0.258. Besides, the results for the composite z-score (with Torsin-1A (Homo sapiens) [18]; in assay [19]) were 0.115 and -0.373, respectively. For the same compound, the z-score in [7] is -0.00105; in [9] it was -0.519 (inactive); in [11], 0.423 (inactive); in [12] it was -0.485 (inactive); in assay [13], -0.525 (inactive); in [14] it was 0.201 (inactive).
As to `CC(C)C(CO)N1C(=O)[C@@H]2C3C(=O)OCCC/C=C\[C@H]3OC23C=CCN(C(C)(C)C)C(=O)[C@@H]13` (stereo not given in full), the composite z-score was -0.539 in assay [1]; -0.768 in [2]; -0.147 in assay [3]; -2.19 in assay [4]; -0.895 in [5]; -0.363 in assay [6]. For the same compound, the composite z-score in the assay with Lefty1 is -0.404; in [8] it was -1.04; in assay [10] it was -0.0407; in [15] it was -0.542; in assay [16] it was -0.231; with Torsin-1A (Homo sapiens) [17] it was 0.16. Besides, the results for the composite z-score (with Torsin-1A (Homo sapiens) [18]; in [19]) were 0.3 and 0.5, respectively. The z-score in [7] is -0.0938; in [9] it was -0.197 (inactive); in assay [11] it was -0.162 (inactive); in assay [12] it was 1.19 (inactive); in [13], -0.0778 (inactive); in assay [14] it was -0.205 (inactive).
For the compound `COc1cc(CO)cc(I)c1O[C@H]1C=C(C(=O)NCCO)C[C@@H](NCc2ccc(F)cc2)[C@@H]1O`, the composite z-score is -1 in assay [1]; 0.822 in [2]; -0.123 in assay [3]; 0.619 in assay [4]; 0.951 in [5]; 1.03 in [6]. Further, the composite z-score with Lefty1 is 1.01; in [8], 0.518; in [10], 0.617; in assay [15], -0.156; in [16], -0.101; with Torsin-1A (Homo sapiens) [17], 0.0626. The composite z-score stood at 0.0975 with Torsin-1A (Homo sapiens) [18] and 0.591 in assay [19]. Besides, the z-score in [7] was 1.18; in [9], -0.0701 (inactive); in assay [11], -1.76 (inactive); in assay [12], -0.613 (inactive); in assay [13] it was 10 (active); in [14], -1.05 (inactive).
As for `COc1ccc(NC(=O)O[C@H]2[C@H](OC(=O)Nc3ccccc3)[C@H](OC(=O)Nc3ccccc3)[C@@H](OC)O[C@@H]2CO)cc1`, the composite z-score in assay [1] worked out at 1.65; in [2], 1.19; in [3], 0.709; in [4], 0.284; in assay [5] it was 1.35; in [6], 1.45. The composite z-score is 0.735 in the assay with Lefty1; 0.98 in assay [8]; 1.14 in assay [10]; 0.0994 in [15]; 0.398 in [16]; 0.97 with Torsin-1A (Homo sapiens) [17]. The composite z-score with Torsin-1A (Homo sapiens) [18] is 1.1; in assay [19], 1.44. Also, the z-score in assay [7] is 0.732; in assay [9] it was -0.128 (inactive); in assay [11], -4.38 (inactive); in assay [12], 0.643 (inactive); in assay [13] it was 0.204 (inactive); in [14], -1.05 (inactive).

Values taken from PubChem BioAssay.
